Assay outcomes (PubChem BioAssay)
Sampled rows, rich in hits. Any-hit rate of the full collection: about 3.9%.
BRCA1 expr up: increases BRCA1 expression | Potency, µM (series often up to 46.1 µM), without a hit: top-dose activation, usual class: activators | MCF7-BRCA1-FFLuc reporter, luminescence, 48 h; response scale: scaled: vehicle 0%, 10 µM genistein 100% | actives 1.1% (n = 380,000) | AID 624202; also: nearly all actives have a fitted effect of over 80% in size
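Reporter cells (MCF7, BRCA1 promoter-firefly luciferase) received library compounds across a concentration series for 48 h. End-point luminescence was measured and concentration-effect curves derived after normalization.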
PLK1 PBD inh: PLK1 (human) polo-box domain binding inhibition; P53350; Plk1 PBD binding of FITC phosphopeptide, fluorescence polarization; Potency, µM, inactives show max response, negative = inhibition, actives largely listed as inhibitors; actives 2.8% (n = 360,000); AID 720504; also: series mostly up to about 57 µM; % is scaled to controls: 0 for no effect and ±100 for the full control effect; nearly all actives have a fitted effect of over 65% in size
VDR inh: vitamin D3 receptor (human) inhibition. P11473. VDR-SRC2-3 peptide fluorescence polarization, 2 h. Potency, µM, for the others: max response, negative = inhibition, actives largely listed as inhibitors. actives 0.93% (n = 400,000); also: % is scaled to controls: 0 for no effect and ±100 for the full control effect
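The screen uses fluorescence polarization to detect compounds that interfere with recruitment of the SRC2-3 coactivator peptide to VDR; plates are read after 2 h at room temperature.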
Tb PFK inh: T. brucei PFK enzyme inhibition; O15648; T. brucei PFK, ADP-Glo luminescence; Potency, µM (doses to about 57.5 µM), inactives show at the top dose activity, negative = inhibition, hits mostly inhibitors; actives 0.17% (n = 330,000); AID 485367;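 also: 0% = uninhibited 1x PFK enzyme wells and -100% = no-enzyme wells; nearly all actives have a fitted effect of over 60% in size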
Target sequence (O15648 whole entry, looked up): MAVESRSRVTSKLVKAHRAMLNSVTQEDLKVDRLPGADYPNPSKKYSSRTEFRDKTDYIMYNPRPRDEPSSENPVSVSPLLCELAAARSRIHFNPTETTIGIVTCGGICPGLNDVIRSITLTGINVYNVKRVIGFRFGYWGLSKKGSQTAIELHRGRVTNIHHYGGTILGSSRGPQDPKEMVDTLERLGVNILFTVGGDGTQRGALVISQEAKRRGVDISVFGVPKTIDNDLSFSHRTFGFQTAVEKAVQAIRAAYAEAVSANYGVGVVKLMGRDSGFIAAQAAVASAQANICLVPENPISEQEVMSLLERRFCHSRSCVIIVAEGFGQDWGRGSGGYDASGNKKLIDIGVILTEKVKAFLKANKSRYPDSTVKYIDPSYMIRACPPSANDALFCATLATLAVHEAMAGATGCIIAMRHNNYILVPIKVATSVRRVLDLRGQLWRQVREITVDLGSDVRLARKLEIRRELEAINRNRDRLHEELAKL
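Activity is normalized to no-enzyme wells (full inhibition) and 1.25 nM enzyme wells (no inhibition). Reaction: 0.5 mM F6P, 0.1 mM ATP, 45 min RT, ADP-Glo luminescence; concentration-response curves fitted and classed by quality.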
The depositor's hits bear a star; ? = inconclusive; / = no result shown. Calls follow the shape of the dose curve; as a rule, active = well fitted curve in the direction sought with a large enough effect; inconclusive = small, poorly fitted or top-dose-only effect, or another doubt; inactive = no such curve, though single readings can be large; an effect the other way counts as inactive or inconclusive. Potency is read from the fitted curve at half-maximal effect.

SMILES	BRCA1 expr up	PLK1 PBD inh	VDR inh	Tb PFK inh
Cc1cc(C)cc(-n2ccnc2SCC(=O)Nc2ccccc2F)c1	-4%	/	11%	/
COc1ccc(Cl)c2sc(N3CCN(C(=O)c4ccco4)CC3)nc12	-18%	-4%	-3%	-4%
CC1=NN(c2ccc(Br)cc2)C(=O)/C1=C/c1cccs1	-25%	8.4µM*	?	0%
CC(=O)Nc1ccc(OCCOc2ccc(/C=C3/C(=N)N4C=CSC4=NC3=O)cc2)cc1	-19%	3.4µM*	?	0%
CSc1ccccc1NC(=O)c1ccc(N2CCCC2=O)cc1	10µM*	-5%	-6%	-6%
CCN(CC)CCNC(=O)c1ccc(Cl)c(S(=O)(=O)Nc2ccccc2OC)c1	-11%	24µM*	-3%	-1%
CCc1cc2c(=O)c(-c3nc4ccccc4n3C)c(C)oc2c(CN(CC)CC)c1O	-1%	-2%	0%	3%
Cc1ccccc1NC(=O)CS(=O)(=O)c1cccc2nsnc12	7%	/	-14%	/
C(=N\NCc1ccccc1)/c1ccc2nccnc2c1	4.5µM*	2%	-20%	2%
COc1cc2cc[n+]3cc4c(OC)c(OC)ccc4cc3c2cc1OC	/	/	10%	/
COc1ccc(NC(=S)NC(=O)c2ccc(Br)o2)cc1	6.3µM*	-5%	-14%	3%
O=C(Cc1cccs1)NCc1cccc(Cl)c1	13µM*	1%	19%	-30%
COCCCN1C(=O)C(CC(=O)NCC2CCCCC2)CC(C(=O)N(C(C)C)C(C)C)=C1C (centres undefined)	31%	-3%	/	/
CCOc1ccccc1NC(=O)COC(=O)CNS(=O)(=O)c1ccc(C)cc1	3%	-9%	-5%	7%
CCc1ccccc1NC(=O)CN1C(=O)COc2ccc(S(=O)(=O)N3CCCCCC3)cc21	/	/	-2%	/
O=C(Oc1ccc(C(=S)N2CCOCC2)cc1)c1ccccc1[N+](=O)[O-]	0%	-7%	-13%	1%
CSc1cccc(NC(=O)Cn2nnc(C(=O)NCCc3ccccc3)c2N)c1	/	/	-8%	/
Cc1ccc(Cl)cc1N1CCN(C(=O)CN2C(=O)COc3ccc(S(=O)(=O)N4CCC(C)CC4)cc32)CC1	-4%	/	7%	/
O=C1/C(=C/c2cccs2)Cc2ccccc21	?	-7%	-9%	-1%
N#C/C(=C/c1ccc([N+](=O)[O-])cc1)C(N)=O	2%	-21%	79µM*	-8%
O=C(NCC(c1cccs1)S(=O)(=O)c1ccccc1)c1ccc(C(F)(F)F)cc1 (centres undefined)	/	/	2%	/
Cc1nn(-c2ccccc2)c(OC(=O)C(C)C)c1Sc1ccccc1	/	/	71µM*	/
Cc1ccccc1N1CCN(C(=S)c2ccccc2)CC1	-3%	-6%	-18%	-1%
O=C(Nc1cccc(C(F)(F)F)c1)c1ccc2nc(-c3ccco3)c(-c3ccco3)nc2c1	-36%	5.3µM*	20µM*	-17%
COc1ccc(CCN2CC(C(=O)NCCCc3ccncc3)CCC2=O)cc1 (centres undefined)	-8%	-19%	/	/
SMILES	BRCA1 expr up	PLK1 PBD inh	VDR inh	Tb PFK inh
Cc1cc2c(cc1S(=O)(=O)N1CCN(c3cccc(C(F)(F)F)c3)CC1)OCC(=O)N2	-6%	21µM*	?	-4%
Nc1cc(Nc2ccc(Br)cc2)nc(N)n1	86%	-18%	45µM*	-8%
Cc1ccc(Cn2c(SCc3ccc(C(=O)O)cc3)nc3cccnc32)cc1	/	/	-6%	/
COc1ccc(NC(=O)c2cccnn2)cc1	13µM*	-1%	5%	0%
Nc1ccccc1C#CC(=O)c1ccccc1	-103%	8.4µM*	?	-1%
N#Cc1cccc(-c2csc(C(O)c3ccc(F)cc3)n2)c1 (centres undefined)	7.9µM*	0%	/	/
CCc1ccc(N(CC)C(=O)c2cc3c(=O)oc4ccc(C)cc4c3s2)cc1	8%	/	-8%	/
O=C1OC2(c3cc(I)c(O)c(I)c3Oc3c2cc(I)c(O)c3I)c2c(Cl)c(Cl)c(Cl)c(Cl)c21	/	/	5µM*	/
CC(O)CCC(=O)NCCNC(=O)CCC(C)O (centres undefined)	-22%	11µM*	?	-3%
